Percent Effect data for 11 compounds are collected here from ChEMBL document CHEMBL3988442, “University of Dundee, Small-Polar-MMV Screening Library” (2021).

Holding throughout (parameters): scale not given: direction of the effect not stated beside the values
Assay [1] addresses Protein translocase subunit SecA (Escherichia coli (strain K12)) (UniProt P10408). The assay is described as follows: Assay to Identify E. coli SecA ATPase Inhibitors. The assay is classed as functional. As to conditions: 30 µM.
Assay [2] deals with T1, Ubiquitin-activating enzyme e1, putative (Leishmania donovani (strain BPK282A1)) (UniProt E9BSI1).
T1 sequence (whole entry): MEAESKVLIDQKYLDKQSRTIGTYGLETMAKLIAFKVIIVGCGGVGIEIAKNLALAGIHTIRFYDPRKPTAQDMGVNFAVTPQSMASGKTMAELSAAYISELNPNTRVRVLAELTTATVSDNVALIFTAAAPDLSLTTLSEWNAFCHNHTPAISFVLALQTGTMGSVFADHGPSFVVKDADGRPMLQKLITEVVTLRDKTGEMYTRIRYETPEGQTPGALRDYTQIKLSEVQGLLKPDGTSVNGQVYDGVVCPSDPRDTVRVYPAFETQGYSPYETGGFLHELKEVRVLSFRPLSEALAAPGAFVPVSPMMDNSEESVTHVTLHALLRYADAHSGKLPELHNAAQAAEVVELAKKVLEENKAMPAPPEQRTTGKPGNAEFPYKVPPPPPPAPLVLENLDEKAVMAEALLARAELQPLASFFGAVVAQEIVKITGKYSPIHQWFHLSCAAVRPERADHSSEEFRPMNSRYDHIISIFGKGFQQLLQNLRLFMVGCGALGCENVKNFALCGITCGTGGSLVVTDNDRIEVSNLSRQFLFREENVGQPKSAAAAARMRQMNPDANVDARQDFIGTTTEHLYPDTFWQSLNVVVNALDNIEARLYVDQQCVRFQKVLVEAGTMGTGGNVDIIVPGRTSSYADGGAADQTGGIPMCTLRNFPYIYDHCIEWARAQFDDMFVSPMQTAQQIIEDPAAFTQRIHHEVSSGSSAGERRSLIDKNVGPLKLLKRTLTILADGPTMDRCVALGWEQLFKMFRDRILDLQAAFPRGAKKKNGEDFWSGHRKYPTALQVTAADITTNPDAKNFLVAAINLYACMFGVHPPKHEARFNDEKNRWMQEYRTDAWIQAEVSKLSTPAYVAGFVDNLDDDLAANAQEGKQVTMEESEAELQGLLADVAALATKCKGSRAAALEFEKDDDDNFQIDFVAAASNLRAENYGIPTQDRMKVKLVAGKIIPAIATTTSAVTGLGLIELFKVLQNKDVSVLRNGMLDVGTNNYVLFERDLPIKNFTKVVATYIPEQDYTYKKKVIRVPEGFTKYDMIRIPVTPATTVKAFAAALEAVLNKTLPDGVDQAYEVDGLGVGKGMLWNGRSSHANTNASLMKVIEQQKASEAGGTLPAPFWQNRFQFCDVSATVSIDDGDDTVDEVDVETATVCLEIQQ
As to the kind of experiment: Leishmania donovani Ubiquitin Activating Enzyme (LdE1). The assay is classed as functional. As to conditions: 30 µM.

Assay [3] has as its target AMP-activated protein kinase, AMPK (Homo sapiens) (UniProt P54646+O43741+P54619+Q9UGJ0+Q9Y478+Q13131+Q9UGI9). The assay is described as follows: AMP-dependent Kinase enzyme assay. An in vitro enzyme assay that detects ADP turnover that is directly proportional to AMPK activity. This uses naive AMPK that is activated during the assay with MK-8722. The assay is classed as functional. As to conditions: 30 µM.

The target of assay [4] is Sialic acid-binding Ig-like lectin 9 (Homo sapiens) (UniProt Q9Y336). The assay is described as follows: Hs-Siglec9 ALPHAscreen SOP 20170721. Conditions: 10 µM.
A further assay has as its system Trypanosoma cruzi. The assay is described as follows: Trypanosoma cruzi phosphomannomutase and mannose-1-phosphate guanylyltransferase assay. The assay is classed as functional. As to conditions: 10 µM.
Assay [5] addresses T2, Arginase-2, mitochondrial (Homo sapiens) (UniProt P78540).
T2 sequence (whole entry): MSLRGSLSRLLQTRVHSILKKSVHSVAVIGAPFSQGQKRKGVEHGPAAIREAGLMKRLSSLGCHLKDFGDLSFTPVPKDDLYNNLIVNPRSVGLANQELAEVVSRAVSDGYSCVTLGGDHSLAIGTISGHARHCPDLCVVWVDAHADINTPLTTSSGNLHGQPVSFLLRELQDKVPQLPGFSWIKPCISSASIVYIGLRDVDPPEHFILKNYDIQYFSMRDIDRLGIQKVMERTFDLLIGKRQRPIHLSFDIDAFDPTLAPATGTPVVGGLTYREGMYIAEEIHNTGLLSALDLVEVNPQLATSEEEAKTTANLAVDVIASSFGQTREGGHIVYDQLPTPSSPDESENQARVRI
As to the kind of experiment: in vitro enzyme assay to detect the production of urea directly proportional to the activity of Arginase II. Note: in the data most compounds retested in dose-response had high values. The assay is classed as functional. As to conditions: 33.3 µM.

The target in assay [6] is T3, Proteasome subunit beta (Trypanosoma cruzi) (UniProt O96673).
T3 sequence (whole entry): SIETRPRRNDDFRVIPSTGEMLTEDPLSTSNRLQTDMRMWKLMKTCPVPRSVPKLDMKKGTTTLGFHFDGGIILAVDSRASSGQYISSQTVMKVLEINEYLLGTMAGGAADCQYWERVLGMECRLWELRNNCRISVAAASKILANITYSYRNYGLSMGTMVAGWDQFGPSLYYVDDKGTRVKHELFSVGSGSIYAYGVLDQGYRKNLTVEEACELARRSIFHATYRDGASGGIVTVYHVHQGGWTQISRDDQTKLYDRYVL
The assay is described as follows: Trypanosoma cruzi proteasome chymotrypsin-like activity (TcProtChymo) assay. Note: in the data most compounds retested in dose-response had high values. Conditions: 9.37 µM. The assay is classed as functional.

The species named for a further assay is Homo sapiens. As to the kind of experiment: To identify inhibition of the IFN signalling (Jak-Stat) pathway via expression of an eGFP reporter gene under the control of an IFN-stimulated response element (ISRE) containing MxA promoter. The assay is classed as functional. Conditions: 30 µM.
Assay [7] deals with T4, Tyrosyl-tRNA synthetase, putative (Trypanosoma cruzi (strain CL Brener)) (UniProt Q4DSP6).
T4 sequence (whole entry): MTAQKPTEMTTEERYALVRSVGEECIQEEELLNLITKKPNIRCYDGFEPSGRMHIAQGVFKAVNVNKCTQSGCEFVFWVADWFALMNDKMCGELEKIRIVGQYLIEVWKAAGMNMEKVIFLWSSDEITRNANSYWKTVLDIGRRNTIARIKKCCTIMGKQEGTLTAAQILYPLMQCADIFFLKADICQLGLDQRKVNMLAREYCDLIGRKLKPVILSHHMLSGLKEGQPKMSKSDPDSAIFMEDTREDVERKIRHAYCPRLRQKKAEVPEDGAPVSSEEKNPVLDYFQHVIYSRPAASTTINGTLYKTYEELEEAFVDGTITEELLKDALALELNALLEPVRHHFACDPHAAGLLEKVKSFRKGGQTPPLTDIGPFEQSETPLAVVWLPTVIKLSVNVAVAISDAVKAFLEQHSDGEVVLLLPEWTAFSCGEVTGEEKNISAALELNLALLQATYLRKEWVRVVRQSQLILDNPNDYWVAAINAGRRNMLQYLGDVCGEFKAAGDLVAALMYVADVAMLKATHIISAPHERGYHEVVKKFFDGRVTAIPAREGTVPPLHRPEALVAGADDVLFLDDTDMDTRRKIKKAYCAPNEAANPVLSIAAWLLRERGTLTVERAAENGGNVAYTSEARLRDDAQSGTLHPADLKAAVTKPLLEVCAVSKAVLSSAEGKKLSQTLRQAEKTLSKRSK
The assay is described as follows: Trypanosoma cruzi tyrosyl tRNA synthetase (TcYRS) _High Tyrosine SOP. Note: in the data most compounds retested in dose-response had high values. The assay is classed as functional. Conditions: 30 µM.

The target of assay [8] is T4, Tyrosyl-tRNA synthetase, putative (Trypanosoma cruzi (strain CL Brener)). As to the kind of experiment: Trypanosoma cruzi tyrosyl tRNA synthetase (TcYRS) SOP. The assay is classed as functional. As to conditions: 30 µM.
Assay [9] addresses Chromo domain-containing protein 1 (Saccharomyces cerevisiae (strain ATCC 204508 / S288c) (Baker's yeast)) (UniProt P32657). As to the kind of experiment: ScCHD-1 Enzyme Inhibition Assay. Note: in the data most compounds retested in dose-response had high values. The assay is classed as functional. As to conditions: 30 µM.

For some of these results: Results with a measured potency or affinity are listed apart.

Sequence of Sialic acid-binding Ig-like lectin 9 (Homo sapiens) (Q9Y336 whole entry): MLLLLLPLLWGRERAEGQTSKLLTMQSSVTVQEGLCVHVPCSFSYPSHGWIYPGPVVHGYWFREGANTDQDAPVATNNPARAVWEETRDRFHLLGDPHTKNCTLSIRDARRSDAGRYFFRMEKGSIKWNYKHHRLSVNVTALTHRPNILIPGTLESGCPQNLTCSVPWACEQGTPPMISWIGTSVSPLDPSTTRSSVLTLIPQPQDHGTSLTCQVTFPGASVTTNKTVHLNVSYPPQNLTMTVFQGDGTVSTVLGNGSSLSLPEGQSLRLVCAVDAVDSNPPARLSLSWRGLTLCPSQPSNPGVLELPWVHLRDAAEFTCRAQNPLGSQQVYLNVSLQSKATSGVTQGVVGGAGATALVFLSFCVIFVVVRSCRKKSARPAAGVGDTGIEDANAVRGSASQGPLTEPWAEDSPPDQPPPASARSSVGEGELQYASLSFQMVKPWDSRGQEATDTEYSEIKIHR
Sequence of Chromo domain-containing protein 1 (Saccharomyces cerevisiae (strain ATCC 204508 / S288c) (Baker's yeast)) (P32657 whole entry, the tested form may be a part): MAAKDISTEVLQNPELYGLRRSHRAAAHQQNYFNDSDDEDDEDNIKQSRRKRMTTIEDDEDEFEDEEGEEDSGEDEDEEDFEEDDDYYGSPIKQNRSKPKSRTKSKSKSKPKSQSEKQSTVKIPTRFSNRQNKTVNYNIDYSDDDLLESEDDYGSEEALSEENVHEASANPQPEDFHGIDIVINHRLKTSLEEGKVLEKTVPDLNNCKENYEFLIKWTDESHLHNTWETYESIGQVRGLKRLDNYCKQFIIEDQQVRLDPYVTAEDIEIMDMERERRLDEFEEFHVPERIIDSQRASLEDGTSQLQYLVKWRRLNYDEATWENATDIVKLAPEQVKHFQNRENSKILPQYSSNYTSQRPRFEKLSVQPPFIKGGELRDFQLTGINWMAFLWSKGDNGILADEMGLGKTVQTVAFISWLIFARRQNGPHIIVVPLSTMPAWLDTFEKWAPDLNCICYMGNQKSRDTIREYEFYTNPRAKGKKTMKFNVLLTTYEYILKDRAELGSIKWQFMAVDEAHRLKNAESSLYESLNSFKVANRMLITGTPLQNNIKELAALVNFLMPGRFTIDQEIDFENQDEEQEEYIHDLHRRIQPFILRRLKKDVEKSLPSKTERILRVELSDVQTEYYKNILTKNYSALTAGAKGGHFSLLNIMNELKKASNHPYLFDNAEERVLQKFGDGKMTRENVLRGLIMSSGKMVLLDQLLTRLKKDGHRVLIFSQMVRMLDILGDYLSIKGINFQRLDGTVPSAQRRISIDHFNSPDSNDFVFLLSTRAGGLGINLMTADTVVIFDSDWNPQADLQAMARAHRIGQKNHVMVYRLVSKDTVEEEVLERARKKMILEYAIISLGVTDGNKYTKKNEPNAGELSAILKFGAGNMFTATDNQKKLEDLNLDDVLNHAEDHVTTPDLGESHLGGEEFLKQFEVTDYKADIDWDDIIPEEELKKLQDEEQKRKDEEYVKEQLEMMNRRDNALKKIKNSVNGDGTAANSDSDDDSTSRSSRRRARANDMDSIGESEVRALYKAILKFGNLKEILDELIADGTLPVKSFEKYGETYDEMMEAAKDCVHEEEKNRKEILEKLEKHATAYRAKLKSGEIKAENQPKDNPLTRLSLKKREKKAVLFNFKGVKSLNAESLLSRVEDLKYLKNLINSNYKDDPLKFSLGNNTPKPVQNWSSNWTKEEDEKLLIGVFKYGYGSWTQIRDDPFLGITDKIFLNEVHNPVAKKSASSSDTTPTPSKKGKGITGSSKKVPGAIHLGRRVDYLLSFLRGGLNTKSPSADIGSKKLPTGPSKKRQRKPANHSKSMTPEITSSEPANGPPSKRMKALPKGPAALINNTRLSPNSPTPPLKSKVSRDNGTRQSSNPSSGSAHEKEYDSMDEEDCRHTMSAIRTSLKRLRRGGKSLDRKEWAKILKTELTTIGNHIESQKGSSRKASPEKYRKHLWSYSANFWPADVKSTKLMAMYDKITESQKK
Sequence of Protein translocase subunit SecA (Escherichia coli (strain K12)) (P10408 whole entry): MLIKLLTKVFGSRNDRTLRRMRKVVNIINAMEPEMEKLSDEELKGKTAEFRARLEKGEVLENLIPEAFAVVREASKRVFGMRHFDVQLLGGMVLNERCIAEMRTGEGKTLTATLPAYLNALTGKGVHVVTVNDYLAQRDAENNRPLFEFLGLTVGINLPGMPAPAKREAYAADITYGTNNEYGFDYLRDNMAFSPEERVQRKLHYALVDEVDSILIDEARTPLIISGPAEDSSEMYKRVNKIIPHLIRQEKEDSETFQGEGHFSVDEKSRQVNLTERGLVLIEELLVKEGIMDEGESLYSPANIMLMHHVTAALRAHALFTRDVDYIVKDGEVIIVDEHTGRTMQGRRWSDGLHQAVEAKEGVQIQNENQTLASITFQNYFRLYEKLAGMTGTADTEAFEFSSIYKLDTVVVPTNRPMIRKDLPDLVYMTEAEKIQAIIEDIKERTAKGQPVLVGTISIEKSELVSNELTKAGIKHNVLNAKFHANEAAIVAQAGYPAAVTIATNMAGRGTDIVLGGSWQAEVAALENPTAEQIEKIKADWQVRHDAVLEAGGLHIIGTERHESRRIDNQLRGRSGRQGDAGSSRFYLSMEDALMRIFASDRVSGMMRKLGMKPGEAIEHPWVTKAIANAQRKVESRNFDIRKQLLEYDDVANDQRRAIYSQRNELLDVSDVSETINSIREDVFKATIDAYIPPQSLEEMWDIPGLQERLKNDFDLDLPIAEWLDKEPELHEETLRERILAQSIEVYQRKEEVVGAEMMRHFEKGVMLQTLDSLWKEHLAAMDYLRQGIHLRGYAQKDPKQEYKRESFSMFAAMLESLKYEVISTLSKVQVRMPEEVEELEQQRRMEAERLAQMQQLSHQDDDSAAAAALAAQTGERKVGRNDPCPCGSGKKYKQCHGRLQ

`COCC(O)CNC(=O)c1coc(COc2ccc3sc(C)nc3c2)n1` (stereo unspecified): the Percent Effect in [1] is -0.0441%; in assay [2], 5.48%; in assay [3], 3.03%; in assay [4] it was 0.244%; with Trypanosoma cruzi it was -7.25%; in [5], 5.46%. Besides, the Percent Effect is 14.7% in assay [6]; 44.1% in the assay filed under Homo sapiens; 5.38% in assay [7]; 15% in [8]; -1.23% in [9].
Consider `Fc1cccc(Oc2ccc(CNCC3CNc4ccnn4C3)cn2)c1` (stereo unspecified), for which the Percent Effect in assay [1] is -2.95%; in assay [2] it was 13%; in [3], -2.17%; in assay [4], 5.01%; in the assay on Trypanosoma cruzi it was 10.5%; in [5], 2.85%. For the same compound, the Percent Effect was 8.28% in assay [6]; 8.31% in the assay listed under Homo sapiens; 37.9% in [7]; 43.9% in assay [8]; -12.1% in [9].
Consider `OC(COCc1ccccc1Cl)CN1CC(n2cccn2)C1` (stereo unspecified), for which the Percent Effect in assay [1] was 1.1%; in assay [2], -15.8%; in [3], 3.43%; in [4], -0.349%; in the assay on Trypanosoma cruzi, -1.5%; in [5], 6.9%. Further, the Percent Effect in assay [6] is 14.5%; in the assay filed under Homo sapiens, 9.39%; in assay [7] it was 4.41%; in [8], 0%; in assay [9] it was -9.18%.
Turning to `CC(C)c1nnc2n1CCN(CC(=O)Nc1sccc1C#N)C2`, the Percent Effect is -8.13% in assay [1]; 7.89% in assay [2]; -4.21% in assay [3]; -3.31% in assay [4]; -3.83% with Trypanosoma cruzi; 1.08% in assay [5]. In addition, the Percent Effect is -3.13% in assay [6]; -0.485% in the assay listed under Homo sapiens; -2.46% in assay [7]; -6.17% in assay [8]; 3.89% in assay [9].
On to `CCc1nc(C2CCCN2Cc2nccn2Cc2ccccc2)no1` (stereo unspecified), for which the Percent Effect was -0.608% in [1]; 0% in [2]; 1.64% in assay [3]; 13.2% in [4]; 2.25% with Trypanosoma cruzi; 0.21% in [5]. Besides, the Percent Effect in assay [6] came out at 9.13%; in the assay listed under Homo sapiens it was 10.5%; in assay [7], 2.86%; in assay [8] it was 2.35%; in assay [9], 4.26%.
On to `COC(=O)CCC(=O)N1CCc2[nH]nc(-c3ccc4c(c3)OCO4)c2C1`, for which the Percent Effect is -2.09% in assay [1]; 8.11% in assay [2]; 6.85% in assay [3]; 21.3% in assay [4]; 5.18% with Trypanosoma cruzi; 11.2% in assay [5]. Besides, the Percent Effect is 0.258% in [6]; -7.33% in the assay listed under Homo sapiens; 2.15% in [7]; 6.17% in [8]; -11.9% in assay [9].
In the case of `Cc1ccc(N2CC3(CCN(C(=O)c4ccoc4)C3)C2)nn1`, the Percent Effect in assay [1] is -2.51%; in [2], 15.6%; in assay [3], 2.65%; in [4] it was 11.4%; in the assay on Trypanosoma cruzi, 3.64%; in assay [5], -143%. The Percent Effect was 9.48% in assay [6]; 0.925% in the assay filed under Homo sapiens; 5.38% in [7]; 13.6% in [8]; -5.33% in assay [9].
For the compound `CCN(C(=O)CS(=O)(=O)Cc1cc(Cl)c2c(c1)OCCCO2)C1CC1`, the Percent Effect is 2.17% in [1]; 5.06% in assay [2]; -1.41% in assay [3]; -13.2% in [4]; -7.84% in the assay with Trypanosoma cruzi; 5.32% in [5]. For the same compound, the Percent Effect in [6] was 7.62%; in the assay filed under Homo sapiens, 8.01%; in assay [7], 3.45%; in assay [8], 16.5%; in [9], -6.8%.
For the compound `O=C(c1cc(=O)[nH]c(=O)[nH]1)N1CCCCC1c1nc2cc(F)ccc2[nH]1` (stereo unspecified), the Percent Effect in [1] was -4.1%; in assay [2] it was 1.39%; in assay [3] it was 2.15%; in [4], -1.84%; in the assay with Trypanosoma cruzi, 1.07%; in assay [5], 3.97%. The Percent Effect in assay [6] is 6.14%; in the assay filed under Homo sapiens, -12.1%; in [7] it was 3.16%; in [8], 7.69%; in assay [9] it was -2.87%.
For the compound `CN(CCc1ccccc1)Cc1cc(C(=O)N2CCN(C)C(=O)C2)no1`, the Percent Effect in assay [1] is -3.15%; in assay [2] it was 19.2%; in assay [3], -1.8%; in [4], 11%; with Trypanosoma cruzi it was 1.19%; in assay [5], -6.79%. Besides, the Percent Effect is 19.3% in [6]; 5.79% in the assay filed under Homo sapiens; 7.29% in assay [7]; 23.5% in assay [8]; -7.74% in assay [9].
As to `Cc1ccsc1CNC(=O)NC1CCCc2c1cnn2CCO` (stereo unspecified), the Percent Effect is -6.41% in assay [1]; 2.67% in [2]; 2.26% in assay [3]; 2.19% in assay [4]; -1.27% with Trypanosoma cruzi; -3.12% in assay [5]. Further, the Percent Effect in assay [6] is 13.4%; in the assay listed under Homo sapiens, -12.2%; in [7], 6.01%; in assay [8] it was 18.5%; in [9] it was -4.15%.
